Results taken from PubChem BioAssay (Tox21).
Results filed as inconclusive are left out. Activity calls are given as the source filed them. Unless noted, calls come from the whole dose curve; as a rule, active = well fitted curve in the direction sought with a large enough effect in the repeat runs; inconclusive = weak or mixed curves; inactive = flat fitted curve, though single readings scatter.

Columns and labels:
[1] = qHTS assay to test for compound auto fluorescence at 460 nm (blue) in HEK293 cell free culture (AID 720681); conditions: cell-free medium, autofluorescence 405/460 nm (blue); series mostly up to 91.3 µM
How it was run: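 Compounds were added to cell-free DMEM with 10% FBS and fluorescence read directly. The blue channel used 405 nm excitation and 460 nm emission, with triamterene as the reference fluorophore.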

[2] = qHTS assay to test for compound auto fluorescence at 535 nm (green) in HEK293 cell free culture (AID 720682); conditions: cell-free medium, green autofluorescence 485/535 nm; series mostly up to 91.3 µM
How it was run: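 Steps: dispense DMEM/10% FBS into empty wells; pin in compound or DMSO; measure fluorescence at 485/535 nm. Values are fluorescein equivalents.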

[3] = qHTS assay to test for compound auto fluorescence at 590 nm (red) in HEK293 cell free culture (AID 720683); conditions: cell-free medium autofluorescence, Ex540/Em590 red; series mostly up to 91.3 µM
How it was run: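 Cell-free wells of DMEM with 10% FBS received compound, and intrinsic fluorescence was read at excitation/emission 540/590 nm. Values expressed as equivalence to Rose Bengal sodium.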

[4] = qHTS assay to test for compound auto fluorescence at 590 nm (red) in HepG2 cell free culture (AID 720684); conditions: cell-free medium autofluorescence, red 540/590 nm; series mostly up to 91.3 µM
How it was run: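 Compounds are added to culture medium (MEM, 10% FBS) lacking cells, then fluorescence is read at excitation 540 nm, emission 590 nm, with Rose Bengal sodium as the equivalency standard.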

[5] = qHTS assay to test for compound auto fluorescence at 460 nm (blue) in HepG2 cell free culture (AID 720685); conditions: Cell-free culture medium, blue autofluorescence 405/460 nm; series mostly up to 91.3 µM
How it was run: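 Compound (23 nL) or DMSO pinned into cell-free MEM with 10% FBS; blue fluorescence read at 405/460 nm excitation/emission, expressed as auto-fluorescence equivalency to triamterene.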

[6] = qHTS assay to test for compound auto fluorescence at 535 nm (green) in HepG2 cell free culture (AID 720686); conditions: Cell-free medium, green autofluorescence 485/535 nm; series mostly up to 91.3 µM
[7] = qHTS assay to test for compound auto fluorescence at 460 nm (blue) in HepG2 cells (AID 720687); conditions: autofluorescence 405/460 nm, 1 h; series mostly up to 91.3 µM
How it was run: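 HepG2 cells in MEM with 10% FBS, attached overnight at 37 C, were exposed to compound or DMSO for 1 hr at 37 C, 5% CO2. Blue fluorescence was read at 405/460 nm, with triamterene as reference fluorophore.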

[8] = biological target: Glucocorticoid receptor (Homo sapiens) (UniProt P04150); assay: qHTS assay to identify small molecule agonists of the glucocorticoid receptor (GR) signaling pathway (AID 720691; active = well fitted activation curve with a large enough effect in the signal ratio in the repeat runs, not every such curve was filed as active; the % refers to the signal ratio); conditions: GR-bla HeLa, beta-lactamase reporter ratio, 18 h; series mostly up to 62.4 µM
Sequence of Glucocorticoid receptor (Homo sapiens) (P04150 whole entry, looked up): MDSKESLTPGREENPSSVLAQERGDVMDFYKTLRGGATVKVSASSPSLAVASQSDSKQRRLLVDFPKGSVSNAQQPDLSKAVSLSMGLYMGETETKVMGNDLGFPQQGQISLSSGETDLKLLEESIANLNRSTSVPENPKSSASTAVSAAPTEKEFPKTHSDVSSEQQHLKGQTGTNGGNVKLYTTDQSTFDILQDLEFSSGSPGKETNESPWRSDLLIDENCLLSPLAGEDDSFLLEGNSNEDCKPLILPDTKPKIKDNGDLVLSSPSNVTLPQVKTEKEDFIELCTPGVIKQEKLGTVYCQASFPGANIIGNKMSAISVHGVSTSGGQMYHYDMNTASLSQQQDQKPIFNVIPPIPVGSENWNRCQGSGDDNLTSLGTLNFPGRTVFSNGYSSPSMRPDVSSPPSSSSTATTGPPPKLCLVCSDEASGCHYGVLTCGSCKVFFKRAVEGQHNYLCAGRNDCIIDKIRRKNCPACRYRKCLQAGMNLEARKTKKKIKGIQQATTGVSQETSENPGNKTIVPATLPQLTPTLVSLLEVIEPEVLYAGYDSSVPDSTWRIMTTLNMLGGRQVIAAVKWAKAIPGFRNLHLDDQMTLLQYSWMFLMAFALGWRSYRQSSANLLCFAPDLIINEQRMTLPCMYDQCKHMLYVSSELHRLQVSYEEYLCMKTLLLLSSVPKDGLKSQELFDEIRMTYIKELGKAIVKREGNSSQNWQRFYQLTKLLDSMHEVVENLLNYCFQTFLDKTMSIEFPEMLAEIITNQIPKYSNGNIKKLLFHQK
How it was run: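 Beta-lactamase reporter activity, read as fluorescence intensity, was measured in GR-bla HeLa cells exposed to compounds for 18 h at 37 C and then loaded with LiveBLAzer B/G FRET substrate for 2 h at room temperature.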

[9] = biological target: Glucocorticoid receptor (Homo sapiens) (UniProt P04150); assay: qHTS assay to identify small molecule antagonists of the glucocorticoid receptor (GR) signaling pathway (AID 720692; active = well fitted inhibition curve with a large enough effect in the signal ratio in the repeat runs, not every such curve was filed as active; the % refers to the signal ratio); conditions: GR-bla HeLa, beta-lactamase FRET ratio, dexamethasone-stimulated, 18 h; series mostly up to 58.5 µM
How it was run: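 Fluorescence from cleaved LiveBLAzer B/G FRET substrate reports GRE-driven beta-lactamase in HeLa cells; compounds are tested against 5 nM dexamethasone (final) over 18 h at 37 C, substrate incubation 2 h at room temperature.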

Measured: Potency

C=Cc1ccc(S(=O)(=O)O)cc1
not listed: [9]
inactive: all other assays above

Oc1c(I)cc(I)c2cccnc12
not listed: [8] | [9]
inactive: all other assays above

CCC(C)COC(C)=O (stereo not given)
not listed: [4] | [5]
inactive: all other assays above

CC(=O)Nc1cc(S(=O)(=O)O)cc2cc(S(=O)(=O)O)c(N=Nc3ccccc3)c(O)c12
not listed: [8] | [9]
inactive: all other assays above

C=COCC(C)C
not listed: [8] | [9]
inactive: all other assays above

OC[C@H]1O[C@@H](n2cnc3c(=S)nc[nH]c32)[C@H](O)[C@@H]1O
not listed: [8] | [9]
inactive: all other assays above

O=C1c2ccccc2C(=O)C1c1nc2ccccc2c(Br)c1O
not listed: [8] | [9]
inactive: all other assays above
